Experimental data from PubChem BioAssay (NCI).
Compounds without any hit were thinned out: in the full panel of roughly 83,000, 20% have a hit.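 Testing used 96-well plates and a 48-hour single-concentration exposure. Example: -40 means 40% of the starting cells died.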 Values without a mark were called inactive. Activity calls are given as the source filed them. The calls were made as follows: active = growth percent below 10; inactive = the rest.

Assays:
Assay in all cases: NCI-60 one-dose screen, 48 h (100 = growth as untreated, 0 = no growth, -100 = all killed)
Settings in all cases: 10 µM unless noted
[1] = test system: HCT-15 colon
[2] = test system: HT29 colon
[3] = test system: SNB-75 CNS
[4] = test system: SNB-19 CNS
[5] = test system: PC-3 prostate
[6] = test system: SK-MEL-5 melanoma
[7] = test system: UACC-62 melanoma
[8] = test system: LOX IMVI melanoma
[9] = test system: SK-MEL-28 melanoma
[10] = test system: SK-MEL-2 melanoma
[11] = test system: EKVX NSCLC
[12] = test system: SN12C renal
[13] = test system: UO-31 renal
[14] = test system: TK-10 renal
[15] = test system: ACHN renal
[16] = test system: CAKI-1 renal
[17] = test system: A498 renal
[18] = test system: CCRF-CEM leukemia
[19] = test system: MOLT-4 leukemia
[20] = test system: U251 CNS

Row | SMILES | growth [1] | growth [2] | growth [3] | growth [4] | growth [5] | growth [6] | growth [7] | growth [8] | growth [9] | growth [10] | growth [11] | growth [12] | growth [13] | growth [14] | growth [15] | growth [16] | growth [17] [%] | growth [18] | growth [19] | growth [20]
1 | COc1ccc2c(c1)C(Sc1ccc(F)cc1)c1c(nc(N)c(C#N)c1N)O2 (stereo unspecified) | 80.6% | 94.3% | 66.5% | 79.7% | 55.1% | 91.2% | 74.1% | 60.9% | 112% | 97% | 87.1% | 78.5% | 39.8% | 103% | 86.6% | 84.9% | 101 | 1.67% (active) | 53.9% | –
2 | COc1cc(C2CC(c3ccc(C(F)(F)F)cc3)=Nc3c(N)nc(N)nc3N2)ccc1Oc1nc(Nc2ccc(F)cc2)nc(N(C)C)n1 (stereo unspecified) | 18.5% | 3.28% (active) | 46.6% | 49.3% | – | 23.9% | 86.3% | -17.6% (active) | 71.5% | 59.9% | 44.1% | 50.7% | 41.6% | 65.4% | 48.3% | 40.9% | 65.6 | 69.4% | 4.31% (active) | 41.4%
3 | O=C(Nc1ccc(Cl)c(C(F)(F)F)c1)N1CCN(c2cc(-c3cn(-c4ccccc4)nc3-c3cccc(O)c3)ccn2)CC1 | -7.34% (active) | -35.3% (active) | 5.08% (active) | 17% | 6.31% (active) | -97.2% (active) | -88.6% (active) | -76.9% (active) | -24.8% (active) | -66.9% (active) | -0.99% (active) | 4.12% (active) | 5.37% (active) | 8.9% (active) | 3.14% (active) | 9.06% (active) | 38.9 | 0.607% (active) | 1.52% (active) | –
4 | O=C1Nc2ccccc2/C1=C/C(=O)c1cc2ccccc2oc1=O | 30.3% | 110% | 126% | 101% | – | 99.9% | 88.9% | 91% | – | 99.5% | 89.6% | 99.3% | 45.8% | 102% | -47.6% (active) | 75.5% | 223 | 54.7% | 41% | 107%
5 | OC1CCC(Cn2c(C(F)(F)F)cc3c(Cl)ncnc32)CC1 (stereo unspecified) | -14.2% (active) | 49.9% | -71.6% (active) | -88.6% (active) | – | -83.6% (active) | -53.5% (active) | -98.4% (active) | 20.2% | -89.4% (active) | – | 18.5% | -80.2% (active) | 105% | -86.5% (active) | 53.1% | 119 | -7.23% (active) | -43.5% (active) | 11.6%
6 | O=C(CSc1nc2sc3c(c2c(=O)n1-c1ccc(Cl)cc1)CCCC3)NNC(=O)c1ccc(Br)cc1 | 73.9% | 100% | 82.7% | 24.8% | 71.8% | 74.2% | 36.6% | 52.1% | 78.8% | 99.1% | – | 46% | 62.3% | 139% | 91.2% | 71.4% | 127 | 61.2% | 73.2% | –
7 | CN(C)CCCc1ccc(Nc2cnn(C)c(=O)c2Cl)cc1 | 96.6% | 105% | 74.2% | 103% | – | 93.2% | 98.9% | 101% | 111% | 112% | 98.1% | 100% | 88.1% | 109% | 113% | 83.5% | 94.7 | 102% | 115% | 105%
8 | O=C(NNC(=S)NCCc1ccccc1)c1ccc(OCc2nc3ccc(Cl)cc3[nH]2)cc1 | 66.9% | 100% | 128% | 75.6% | 67.1% | 41.6% | 63.3% | 80.4% | 101% | 71.6% | 66.1% | 73.1% | 54.1% | 83.8% | 81.1% | 79.9% | 166 | 58.9% | 39.7% | –
9 | COc1ccc(/C=C/c2nc3ccccc3n3c(-c4cccc([N+](=O)[O-])c4)nnc23)cc1 | -80.7% (active) | -59.5% (active) | -2.16% (active) | 15% | 5.23% (active) | -95.4% (active) | -83.1% (active) | -77.3% (active) | -47.1% (active) | -60.3% (active) | -52% (active) | -72.2% (active) | -90.3% (active) | -47.3% (active) | -97.5% (active) | -91.1% (active) | 75.7 | -14.9% (active) | -36.5% (active) | –
10 | COc1cc(C2CC(c3ccc(S(=O)(=O)NCCNc4nc(N(C)C)nc(N5CCOCC5)n4)cc3)=Nc3c(N)nc(N)nc3N2)cc(OC)c1OC (stereo unspecified) | 93.8% | 99.8% | 102% | 96.2% | 96.3% | 91.4% | 93.7% | 94.3% | 100% | 108% | 75.4% | 86.5% | 80.5% | 107% | 94.6% | 88.4% | 79 | 99.3% | 89.3% | –
11 | O=C(CSc1nc2sc3c(c2c(=O)n1-c1ccc(Cl)cc1)CCCC3)NNC(=O)c1ccc(F)cc1 | 91.8% | 107% | 76% | 32% | 81.9% | 66.9% | 41.1% | 64.2% | 87% | 104% | 63.3% | 40.1% | 56% | 163% | 85.6% | 73.1% | 121 | 73.6% | – | –
12 | O=C(N/N=C/c1c[nH]c2ccccc12)Nc1ccc(F)c(Cl)c1 | 20.2% | 33.5% | 48% | 73.4% | 43.3% | 34% | 48.6% | 4.2% (active) | 58.8% | -9.22% (active) | 40.9% | 42.1% | 37.1% | 80.6% | 41.7% | – | 66.6 | 12.9% | 10.4% | –
13 | COc1cc(/C=C/C(=O)c2cnn(-c3cc(=O)[nH]c4ccccc34)c2C)cc(OC)c1OC | 12.2% | 9.84% (active) | 71.9% | 26.6% | – | -24.9% (active) | 29.9% | 13.5% | – | 52% | 4.03% (active) | -1.59% (active) | 25.6% | 27.7% | 20.3% | 19.1% | 96.1 | -18.6% (active) | -12.8% (active) | 9.13% (active)
